The source of these data is PubChem BioAssay (Tox21).

Inconclusive results are not listed. Where a call stands in place of a potency, no number is given. Unmarked numbers belong to inactive results. Activity calls are given as the source filed them. Unless noted, calls come from the whole dose curve; as a rule, active = well fitted cell-killing curve with a large enough effect in the repeat runs; inconclusive = weak or mixed curves, or effect the other way; inactive = no such curve, though single readings can be large or run the other way.
Note: nearly all actives have a fitted effect of over 30% in size.
Potency is the fitted concentration of half-maximal effect.

Chain of Progesterone receptor (Homo sapiens) (P06401 whole entry, looked up): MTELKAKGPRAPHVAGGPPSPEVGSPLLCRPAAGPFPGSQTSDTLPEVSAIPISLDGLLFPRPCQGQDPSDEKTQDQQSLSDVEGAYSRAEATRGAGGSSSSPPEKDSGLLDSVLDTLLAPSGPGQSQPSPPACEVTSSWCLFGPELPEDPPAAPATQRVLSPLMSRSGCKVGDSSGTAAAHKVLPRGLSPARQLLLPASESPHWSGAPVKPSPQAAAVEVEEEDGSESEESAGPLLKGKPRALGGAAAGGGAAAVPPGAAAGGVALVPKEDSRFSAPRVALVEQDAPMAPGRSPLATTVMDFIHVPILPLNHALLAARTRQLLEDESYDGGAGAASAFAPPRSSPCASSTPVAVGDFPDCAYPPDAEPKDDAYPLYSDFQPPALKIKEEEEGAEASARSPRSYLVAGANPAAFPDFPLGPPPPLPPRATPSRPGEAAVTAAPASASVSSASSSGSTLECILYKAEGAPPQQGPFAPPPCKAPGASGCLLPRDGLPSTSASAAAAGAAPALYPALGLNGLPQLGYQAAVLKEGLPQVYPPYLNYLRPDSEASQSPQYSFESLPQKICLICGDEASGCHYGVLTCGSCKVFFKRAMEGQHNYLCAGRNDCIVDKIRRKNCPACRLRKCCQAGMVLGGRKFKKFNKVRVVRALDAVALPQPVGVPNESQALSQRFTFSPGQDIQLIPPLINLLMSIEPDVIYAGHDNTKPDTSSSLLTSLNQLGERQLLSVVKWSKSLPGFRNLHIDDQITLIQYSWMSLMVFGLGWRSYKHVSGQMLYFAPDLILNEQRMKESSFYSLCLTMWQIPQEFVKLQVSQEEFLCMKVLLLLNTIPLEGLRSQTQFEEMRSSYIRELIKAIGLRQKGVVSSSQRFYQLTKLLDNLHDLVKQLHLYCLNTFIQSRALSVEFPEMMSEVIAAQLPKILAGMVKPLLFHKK

System in one test: not listed separately
In words: qHTS assay to identify small molecule agonists of the estrogen receptor alpha (ER-alpha) signaling pathway in the presence of an antagonist - cell viability counter screen (AID 1259386).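 Note: cells exposed to compounds for 22 h at 37 °C before the viability read.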 Conditions: VM7Luc4E2 viability, CellTiter-Fluor fluorescence, 22 h; series mostly up to 92.4 µM. The procedure, abridged:
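Fluorescent CellTiter-Fluor viability signal from VM7Luc4E2 cells, with the reagent added during the final hour of a 22hr compound exposure at 37C in the presence of 10.0nM ICI-182,780.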
(In qHTS, concentration-response curves come from the screen itself.)
As to `O=NN(CCCl)C(=O)NCCCl`, the Potency entry was “inactive”.
On to `O=C(O)CCS`, for which the Potency result was “inactive”.
The same measure, in the same setting: the result for `CSSc1ccoc1C` reads “inactive”; that for `O=C1OC[C@H](Cc2cccc(O)c2)[C@H]1Cc1cccc(O)c1`, “inactive”.
As for `Nc1ccn([C@H]2CS[C@@H](CO)O2)c(=O)n1`, the Potency result was “inactive”.
On to `FC(F)(F)C(F)(F)C(F)(F)C(F)(F)CCI`, for which the Potency entry was “inactive”.
Same read-out and setting: the result for `CCCCCCCCCCCCCCCC(=O)OCC` reads “inactive”; that for `Nc1ccc(N=Nc2ccc(N)cc2)cc1`, 24.3 µM (active); that for `CC1C(C)(C)C2=C(C(=O)CCC2)C1(C)C` (stereo not drawn), “inactive”.
Turning to `COC(=O)c1sccc1S(N)(=O)=O`, the Potency result was “inactive”.
With `CCCCCCOC(=O)CCCCC`, the Potency result was “inactive”.
Take `O=c1[nH][nH]c(=O)c2cc([N+](=O)[O-])ccc12`: the Potency result was “inactive”.
Same read-out and setting: to `CCC(=O)OCc1ccc(OC)cc1` belongs “inactive”; to `CNC1CCCN(c2c(F)cc3c(=O)c(C(=O)O)cn(C4CC4)c3c2OC)C1` (stereo not drawn), “inactive”; to `Nc1ccc(S(=O)(=O)NCc2ccccc2)cc1`, “inactive”.
Same read-out and setting: the result for `CC(=O)N[C@@H](Cc1ccc(O)cc1)C(=O)O` reads “inactive”.
With `CC(C)(C)NCC(O)COc1cccc2c1C[C@H](O)[C@H](O)C2` (stereo partly drawn), the Potency result is “inactive”.
On to `CCC(Cl)CC(Cl)C(Cl)C(Cl)C(Cl)C(C)Cl` (stereo not drawn), for which the activity change, negative = cytotoxicity is 5.27% [at 19 µM].
Turning to `CC(C)c1ccc(C#N)cc1`, the Potency result is “inactive”.
In the case of `CC1=CC[C@@]23C[C@@H]1C(C)(C)[C@@H]2CC[C@H]3C`, the Potency result was “inactive”.
Take `Cc1cccc2sc(N)nc12`: the Potency result is “inactive”.
For the molecule `CCN(CC)CC(=O)Nc1c(C)cccc1C(=O)OC`, the Potency entry was “inactive”.
Take `CN=C(N)NC(=O)Nc1c(C)cccc1C`: the Potency entry was “inactive”.
`CCCCCCCCCCCCCCN(C)C`: the activity change, negative = cytotoxicity was -8.37% [at 19 µM].
On to `C=CC(=O)NC(C)C`, for which the Potency entry is “inactive”.
With `O=C(O)c1cccc(C[C@@H]2COc3ccc(OCc4nc5cc(F)ccc5s4)cc3[C@@H]2O)c1`, the Potency result was “inactive”.
For `O=C(O)CO`, the Potency result was “inactive”.
Turning to `CCCCC[C@H](O)/C=C/[C@H]1[C@H](O)CC(=O)[C@@H]1C/C=C\CCCC(=O)O`, the Potency entry was “inactive”.
The same measure, in the same setting: to `Cc1ccc(N(CC2=NCCN2)c2cccc(O)c2)cc1` belongs “inactive”; to `CC(C)C(=O)OCCOc1ccccc1`, “inactive”.
Regarding `O=C1CC[C@@H](C(=O)O)N1`, the Potency result was “inactive”.
On the same count and under the same terms, to `CCCCOCCOC(=O)c1cccnc1` belongs “inactive”; to `COC(=O)CC(C(C)=O)C(=O)OC` (stereo not drawn), “inactive”.
The same measure, in the same setting: to `CC(C)(O)c1coc(S(=O)(=O)NC(=O)Nc2c3c(cc4c2CCC4)CCC3)c1` belongs “inactive”; to `COC(CC(C)CCCC(C)(C)O)OC` (stereo not drawn), “inactive”.
The same measure, in the same setting: the result for `C[C@H](CS)C(=O)N1CCC[C@H]1C(=O)O` reads “inactive”; that for `CC(=O)Oc1cccc(O)c1`, “inactive”.
For `CSCC[C@H](NC(=O)[C@H](Cc1c[nH]c2ccccc12)NC(=O)CCNC(=O)OC(C)(C)C)C(=O)N[C@@H](CC(=O)O)C(=O)N[C@@H](Cc1ccccc1)C(N)=O`, the Potency entry is “inactive”.
With `Cc1cccc(C)c1NC(=O)c1cc(S(N)(=O)=O)c(Cl)cc1O`, the Potency result is “inactive”.

A further test has as its target Progesterone receptor (Homo sapiens) (UniProt P06401). In words: qHTS assay to identify small molecule agonists of the progesterone receptor (PR) signaling pathway (AID 1346784; calls by dose curve). Conditions: PR-UAS-bla HEK293T, beta-lactamase FRET ratio, 16 h; series mostly up to 92.4 µM. The procedure, abridged: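 The screen uses PR-UAS-bla HEK 293T cells in charcoal-stripped serum (2%). Compounds are applied for 16 hr at 37C after a 6 hr pre-incubation, and reporter activity is detected with a FRET beta-lactamase substrate after 2 hr at room temperature.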
Regarding `O=NN(CCCl)C(=O)NCCCl`, the Potency entry was “inactive”.
The same measure, in the same setting: to `O=C(O)CCS` belongs “inactive”.
Still for that read-out and setting: to `CSSc1ccoc1C` belongs “inactive”; to `O=C1OC[C@H](Cc2cccc(O)c2)[C@H]1Cc1cccc(O)c1`, “inactive”.
On the same count and under the same terms, the result for `Nc1ccn([C@H]2CS[C@@H](CO)O2)c(=O)n1` reads “inactive”; that for `FC(F)(F)C(F)(F)C(F)(F)C(F)(F)CCI`, “inactive”; that for `CCCCCCCCCCCCCCCC(=O)OCC`, “inactive”.
Regarding `Nc1ccc(N=Nc2ccc(N)cc2)cc1`, the Potency result was “inactive”.
With `CC1C(C)(C)C2=C(C(=O)CCC2)C1(C)C` (stereo not drawn), the Potency entry is “inactive”.
As to `COC(=O)c1sccc1S(N)(=O)=O`, the Potency result is “inactive”.
Still for that read-out and setting: the result for `CCCCCCOC(=O)CCCCC` reads “inactive”; that for `O=c1[nH][nH]c(=O)c2cc([N+](=O)[O-])ccc12`, “inactive”.
Same read-out and setting: to `CCC(=O)OCc1ccc(OC)cc1` belongs “inactive”; to `CNC1CCCN(c2c(F)cc3c(=O)c(C(=O)O)cn(C4CC4)c3c2OC)C1` (stereo not drawn), “inactive”.
Still for that read-out and setting: the result for `Nc1ccc(S(=O)(=O)NCc2ccccc2)cc1` reads “inactive”; that for `CC(=O)N[C@@H](Cc1ccc(O)cc1)C(=O)O`, “inactive”.
Regarding `CC(C)(C)NCC(O)COc1cccc2c1C[C@H](O)[C@H](O)C2` (stereo partly drawn), the Potency entry was “inactive”.
`CCC(Cl)CC(Cl)C(Cl)C(Cl)C(Cl)C(C)Cl` (stereo not drawn): the activation is -2.07% [at 19 µM].
Take `CC(C)c1ccc(C#N)cc1`: the Potency result was “inactive”.
The same measure, in the same setting: the result for `CC1=CC[C@@]23C[C@@H]1C(C)(C)[C@@H]2CC[C@H]3C` reads “inactive”; that for `Cc1cccc2sc(N)nc12`, “inactive”.
With `CCN(CC)CC(=O)Nc1c(C)cccc1C(=O)OC`, the Potency entry was “inactive”.
On to `CN=C(N)NC(=O)Nc1c(C)cccc1C`, for which the Potency entry is “inactive”.
In the case of `CCCCCCCCCCCCCCN(C)C`, the Potency is 0.738 µM (active).
In the case of `C=CC(=O)NC(C)C`, the Potency result was “inactive”.
Same read-out and setting: the result for `O=C(O)c1cccc(C[C@@H]2COc3ccc(OCc4nc5cc(F)ccc5s4)cc3[C@@H]2O)c1` reads “inactive”.
With `O=C(O)CO`, the Potency result is “inactive”.
Regarding `CCCCC[C@H](O)/C=C/[C@H]1[C@H](O)CC(=O)[C@@H]1C/C=C\CCCC(=O)O`, the Potency entry is “inactive”.
Take `Cc1ccc(N(CC2=NCCN2)c2cccc(O)c2)cc1`: the Potency entry was “inactive”.
Regarding `CC(C)C(=O)OCCOc1ccccc1`, the Potency entry is “inactive”.
With `O=C1CC[C@@H](C(=O)O)N1`, the Potency result was “inactive”.
Still for that read-out and setting: to `CCCCOCCOC(=O)c1cccnc1` belongs “inactive”.
As to `COC(=O)CC(C(C)=O)C(=O)OC` (stereo not drawn), the Potency entry was “inactive”.
Regarding `CC(C)(O)c1coc(S(=O)(=O)NC(=O)Nc2c3c(cc4c2CCC4)CCC3)c1`, the Potency entry was “inactive”.
As to `COC(CC(C)CCCC(C)(C)O)OC` (stereo not drawn), the Potency result is “inactive”.
Regarding `C[C@H](CS)C(=O)N1CCC[C@H]1C(=O)O`, the Potency result was “inactive”.
Regarding `CC(=O)Oc1cccc(O)c1`, the Potency entry was “inactive”.
Turning to `CSCC[C@H](NC(=O)[C@H](Cc1c[nH]c2ccccc12)NC(=O)CCNC(=O)OC(C)(C)C)C(=O)N[C@@H](CC(=O)O)C(=O)N[C@@H](Cc1ccccc1)C(N)=O`, the Potency result is “inactive”.
The same measure, in the same setting: the result for `Cc1cccc(C)c1NC(=O)c1cc(S(N)(=O)=O)c(Cl)cc1O` reads “inactive”.
